Experimental data from the supplement of paper PMC6279402.
± gives the standard deviation of the averaged measurements.

Tested on: A549
Assay: relative viability (normalised to negative control = 1, bortezomib = 0) (fraction); higher = less cytotoxic
Details: inflammatory serum-free RHB-A with cytokines + LPS, 5 d + 24 h CellTiter-Blue
[1] = compound 30 nM, GSK126 pretreatment: 5 uM GSK126
[2] = compound 30 nM, GSK126 pretreatment: none (vehicle)
[3] = compound 300 nM, GSK126 pretreatment: 5 uM GSK126
[4] = compound 300 nM, GSK126 pretreatment: none (vehicle)

Structure (SMILES) | relative viability [1] | relative viability [2] | relative viability [3] | relative viability [4]
O=c1c(O)c(-c2ccc(O)c(O)c2)oc2cc(O)cc(O)c12 [QUERCETIN; Quercetin(Sophoretin); Quercetin dihydrate] | 0.89 ± 0.032 | 0.911 ± 0.052 | 0.961 ± 0.11 | 0.945 ± 0.058
C#Cc1cccc(Nc2ncnc3cc(OCCOC)c(OCCOC)cc23)c1 | 0.81 ± 0.083 | 0.823 ± 0.12 | 0.448 ± 0.041 | 0.494 ± 0.031
CCS(=O)(=O)Nc1ccc2[nH]c(O)c(C(=Nc3ccc(CN4CCCCC4)cc3)c3ccccc3)c2c1 [Hesperadin] | 0.652 ± 0.13 | 0.598 ± 0.063 | 0.336 ± 0.019 | 0.331 ± 0.022
Nc1cc(C(F)(F)F)c(-c2cc(N3CCOCC3)nc(N3CCOCC3)n2)cn1 | 0.85 ± 0.082 | 0.771 ± 0.058 | 0.664 ± 0.064 | 0.751 ± 0.052
CCN(CC)CCNC(=O)c1c(C)[nH]c(/C=C2\C(=O)Nc3ccc(F)cc32)c1C [Sunitinib; Sunitinib Malate; Sunitinib (free base)] | 0.842 ± 0.03 | 0.832 ± 0.046 | 0.896 ± 0.067 | 0.939 ± 0.097
Cc1c2oc3c(C)ccc(C(=O)N[C@@H]4C(=O)N[C@H](C(C)C)C(=O)N5CCC[C@H]5C(=O)N(C)CC(=O)N(C)[C@@H](C(C)C)C(=O)O[C@@H]4C)c3nc-2c(C(=O)N[C@@H]2C(=O)N[C@H](C(C)C)C(=O)N3CCC[C@H]3C(=O)N(C)CC(=O)N(C)[C@@H](C(C)C)C(=O)O[C@@H]2C)c(N)c1=O [Dactinomycin] | -0.00158 ± 0.00097 | 0.00574 ± 0.0057 | -0.00171 ± 0.00059 | 0.00607 ± 0.0081
CN(C)Cc1cccc(N=C(c2ccccc2)c2c(O)[nH]c3cc(C(N)=O)ccc23)c1 | 0.984 ± 0.17 | 0.911 ± 0.16 | 1.08 ± 0.2 | 0.942 ± 0.13
COc1cccc2cc(-c3nc(C4CCC(C(=O)O)CC4)n4ncnc(N)c34)[nH]c12 (stereo not given) | 0.815 ± 0.016 | 0.797 ± 0.045 | 0.588 ± 0.07 | 0.718 ± 0.055
C=CC(=O)Nc1cccc(Oc2nc(Nc3ccc(N4CCN(C)CC4)cc3OC)ncc2Cl)c1 | 0.978 ± 0.051 | 0.897 ± 0.034 | 0.782 ± 0.086 | 0.87 ± 0.095
Cc1[nH]c(/C=C2\C(=O)Nc3ccc(S(=O)(=O)N(C)c4cccc(Cl)c4)cc32)c(C)c1C(=O)N1CCN(C)CC1 | 0.89 ± 0.053 | 0.887 ± 0.099 | 1.03 ± 0.01 | 1.03 ± 0.01
OC[C@H]1O[C@@H](n2cnc3c2N=CNC[C@H]3O)C[C@@H]1O [Pentostatin] | 0.908 ± 0.068 | 0.918 ± 0.062 | 0.931 ± 0.076 | 0.914 ± 0.056
CC(C)(C)c1cc(NC(=O)Nc2ccc(-c3cn4c(n3)sc3cc(OCCN5CCOCC5)ccc34)cc2)no1 | 0.952 ± 0.016 | 0.898 ± 0.068 | 1.05 ± 0.087 | 1 ± 0.031
CS(=O)(=O)c1ccc(C(=O)Nc2ccc(Cl)c(-c3ccccn3)c2)c(Cl)c1 [Vismodegib] | 0.993 ± 0.058 | 0.952 ± 0.12 | 1.05 ± 0.14 | 1.03 ± 0.074
Cc1ccc(NC(=O)c2cccc(N(C)C)c2)cc1NC(=O)c1ccc(O)cc1 | 0.965 ± 0.086 | 1.02 ± 0.11 | 1.19 ± 0.13 | 1.15 ± 0.042
FC(F)(F)c1ccc(/C=C/c2nc(COc3ccc(CCCCn4ccnn4)cc3)co2)cc1 [Mubritinib (TAK 165)] | 0.798 ± 0.028 | 0.837 ± 0.061 | 0.561 ± 0.081 | 0.94 ± 0.011
Cc1cnc(-c2cnc(NCCNc3ccc(C#N)cn3)nc2-c2ccc(Cl)cc2Cl)[nH]1 | 0.847 ± 0.064 | 0.834 ± 0.016 | 0.788 ± 0.059 | 0.732 ± 0.097
Clc1ccc(C2(c3ccc(-c4cn[nH]c4)cc3)CCNCC2)cc1 | 0.706 ± 0.086 | 0.77 ± 0.055 | 0.734 ± 0.044 | 0.854 ± 0.012
O=C(O)c1ccc2c(c1)nc(Nc1cccc(Cl)c1)c1ccncc12 | 0.707 ± 0.14 | 0.761 ± 0.04 | 0.728 ± 0.11 | 0.839 ± 0.12
CC1(COc2ccc3c(c2)ncn3-c2ccc3cccc(N4CCC(N)CC4)c3n2)COC1 | 0.986 ± 0.081 | 0.966 ± 0.12 | 1.3 ± 0.087 | 1.34 ± 0.12
Cc1c(CN2CCN(C(=O)[C@H](C)O)CC2)sc2c(N3CCOCC3)nc(-c3cnc(N)nc3)nc12 | 0.678 ± 0.048 | 0.754 ± 0.063 | 0.15 ± 0.033 | 0.172 ± 0.013
Cc1cc(Nc2nc(N[C@@H](C)c3ccc(F)cc3)c(C#N)cc2F)n[nH]1 | 1.23 ± 0.055 | 1.16 ± 0.11 | 0.269 ± 0.021 | 0.309 ± 0.027
Cc1cc(Nc2cc(N3CCN(C)CC3)nc(Sc3ccc(NC(=O)C4CC4)cc3)n2)n[nH]1 | 0.766 ± 0.087 | 0.717 ± 0.062 | 0.584 ± 0.067 | 0.459 ± 0.052
CC(C)CC(=O)Nc1n[nH]c2c1CN(C(=O)C1CCN(C)CC1)C2(C)C | 0.84 ± 0.097 | 0.829 ± 0.069 | 0.761 ± 0.077 | 0.787 ± 0.033
C=CC(=O)N1CCC[C@@H](n2nc(-c3ccc(Oc4ccccc4)cc3)c3c(N)ncnc32)C1 | 0.769 ± 0.14 | 0.718 ± 0.11 | 0.429 ± 0.02 | 0.41 ± 0.048
NC(=O)Nc1cc(-c2cccc(F)c2)sc1C(=O)N[C@H]1CCCNC1 | 0.407 ± 0.061 | 0.389 ± 0.034 | 0.253 ± 0.082 | 0.194 ± 0.021
